# From PubChem BioAssay (Tox21)
# Active and inactive are the calls of the source. The call rests on the fitted dose curve; in most records, active means well fitted curve in the direction sought with a large enough effect in the repeat runs; inconclusive means weak or mixed curves; inactive means flat fitted curve, though single readings scatter.
# Assay: qHTS assay to test for compound auto fluorescence at 535 nm (green) in HEK293 cell free culture (AID 720682)
# Conditions: cell-free medium, green autofluorescence 485/535 nm, active compounds read high; series mostly up to 91.3 µM; activity change: at the top concentration
# Excerpt: U.S. Tox21 Program National Center for Advancing Translational Sciences [NCATS] NIH Chemical Genomics Center [NCGC] U.S. Environmental Protection Agency [EPA] National Institutes of Environmental Health Sciences [NIEHS] National Toxicology Program [NTP] U.S. Food and Drug Administration [FDA] Tox21 Assay Overview: Compound auto fluorescence often interferes with screening of the compound library against various biological targets and signaling pathways. Some of these compounds may have fluorophoric properties. Such properties may interfere with the assay outputs resulting in false positives and/or negatives. To decrease such complications and ensure the compound activities are relevant in terms of biological response, the Tox21 10K compound library was screened for auto fluorescence. From the fluorophores used as reporter signals in our screening assays, the auto fluorescence equivalencies of compounds against three fluorophores have been evaluated: Triamterene, Fluorescein and Rose Bengal sodium for blue, green and red fluorescence, respectively. The fluorescence intensities were measured using Excitation/Emission wavelengths at 405/460nm, 485/535nm and 540/590nm for blue, green and red labels, respectively. This assay includes the green fluorescence data.
# Tox21 Assay Protocol Summary: 5 uL of culture medium (DMEM containing 10% FBS) per well was dispensed into black wall/clear bottom 1536-well plates using a Multidrop Combi Dispenser (ThermoFisher Scientific, Waltham, MA). After 23 nL compound or DMSO vehicle was transferred into assay plate by a pintool work station (Kalypsys, San Diego, CA), fluorescence intensities in the assay plates were measured by an Envision (PerkinElmer, Shelton, CT) plate reader using three labels for measuring blue, green and red fluorescence at […] 460, 535 and 590nm respectively.
# On the % scale 0 is the no-effect control and ±100 the full control effect.
SMILES,activity change,outcome
COc1ccc2[nH]c(S(=O)Cc3ncc(C)c(OC)c3C)nc2n1 (stereo not given),-0.0039% [at 46 µM] (inactive),–
O=C(c1ccccc1)c1ccc2n1CCC2C(=O)O (stereo not given),–,inactive
CC(C)(C)c1ccc(OCC2CO2)cc1 (stereo not given),-0.0315% [at 95.7 µM] (inactive),–
C=C(C)C(=O)OCCN(C)C,-0.0078% (inactive),–
CN(C(=O)CCCOc1ccc2[nH]c(=O)ccc2c1)C1CCCCC1,-0.025% [at 46 µM] (inactive),–
O=C(C(=O)c1ccc(Br)cc1)c1ccc(Br)cc1,0.0143% [at 18.6 µM] (inactive),–
CCCC(C)C,-0.0176% (inactive),–
O=C(O)C(c1ccc(Cl)cc1)c1ccc(Cl)cc1,-0.149% (inactive),–
C[C@H](CCC(=O)O)[C@H]1CC[C@H]2[C@@H]3[C@H](O)C[C@@H]4C[C@H](O)CC[C@]4(C)[C@H]3CC[C@]12C,–,inactive
C[C@@H](C1=C(CCN(C)C)Cc2ccccc21)c1ccccn1,-0.0106% [at 46 µM] (inactive),–
CC(C)NCC(O)c1cc(O)cc(O)c1 (stereo not given),-0.0124% [at 46 µM] (inactive),–
CC1=CCC(C(C)C)C=C1 (stereo not given),0.0368% (inactive),–
CN(C)CC[C@@H](c1ccc(Br)cc1)c1ccccn1,0.0223% [at 46 µM] (inactive),–
CC(C)c1ccccc1C(C)C,0.0986% (inactive),–
CCN(CC)CCOC(=O)C1(c2ccccc2)CCCC1,-0.206% [at 46 µM] (inactive),–
Nc1nc(N)c(-c2ccccc2)s1,-0.0197% [at 46 µM] (inactive),–
O=S1(=O)c2cccc3cccc(c23)N1CCCN1CCN(c2ccc(F)cc2)CC1,0.029% [at 46 µM] (inactive),–
CCCCOCCOCCOCCOCCO,-0.0018% (inactive),–
CCCCCCCCCCCCCCCCCBr,-0.0304% [at 18.6 µM] (inactive),–
O=C(O)C1CCC(C(=O)O)CC1 (stereo not given),-0.0547% (inactive),–

SMILES,activity change,outcome
CCCCCOC(=O)c1ccc(O)cc1,-0.0886% [at 95.7 µM] (inactive),–
Cn1c(N)nc2nc[nH]c2c1=O,0.0452% (inactive),–
O=[N+]([O-])c1cccc(Cl)c1Cl,0.0222% (inactive),–
O=CNc1ccccc1,-0.0176% (inactive),–
O=S1(=O)N=C(O)c2ccccc21,0.0266% [at 46 µM] (inactive),–
CC(C)(C)c1cc(CCC(=O)OCC(COC(=O)CCc2cc(C(C)(C)C)c(O)c(C(C)(C)C)c2)(COC(=O)CCc2cc(C(C)(C)C)c(O)c(C(C)(C)C)c2)COC(=O)CCc2cc(C(C)(C)C)c(O)c(C(C)(C)C)c2)cc(C(C)(C)C)c1O,-0.0052% [at 46 µM] (inactive),–
Cc1ccc(C(=O)C(C)CN2CCCCC2)cc1 (stereo not given),–,inactive
CCCCCCCCN(C)C,0.127% (inactive),–
CC(C)(C)C(=O)OCOP(=O)(COCCn1cnc2c(N)ncnc21)OCOC(=O)C(C)(C)C,0.487% [at 46 µM] (inactive),–
O=C(O)COC(=O)Cc1ccccc1Nc1c(Cl)cccc1Cl,0.0139% [at 18.6 µM] (inactive),–
CC(=O)CC(=O)c1ccccc1,0.0359% (inactive),–
CC(=O)N(O)CCCCCNC(=O)CCC(=O)N(O)CCCCCNC(=O)CCC(=O)N(O)CCCCCN,0.033% [at 18.6 µM] (inactive),–
Cc1cc(O)ccc1N,0.648% (inactive),–
CCCCCCCC/C=C\CCCCCCCC(N)=O,-0.0776% (inactive),–
N=C(N=C(N)N)N1CCOCC1,-0.0209% [at 18.6 µM] (inactive),–
Oc1ccc(Cc2ccccc2)cc1,-0.0017% (inactive),–
N#CCCNCCC#N,0.0162% [at 95.7 µM] (inactive),–
O=S(=O)(O)c1ccc(O)c2ncccc12,0.0868% (inactive),–
CCOc1cc(OCC)c(C(=O)CCC(=O)O)cc1OCC,0.0366% [at 46 µM] (inactive),–
CCOc1ccc(NC(=O)CC(C)=O)cc1,0.0685% (inactive),–
